Bioassay records: PubChem, The Scripps Research Institute Molecular Screening Center
Sampled rows, rich in hits. Any-hit rate of the full collection: about 3.4%.
MITF primary: inhibitors of human MITF | 650,000 compounds, 0.91% hits | inhibition, % at 2.6 µM | AlphaScreen MITF homodimerization, bead proximity signal | O75030; in the data active means inhibition above about 50%
FBW7 activator: activators of human E3 ligase FBW7; Q969H0; AlphaScreen FBW7–phospho-cyclin E peptide binding, activator screen; normalized activity (activation), % at 26.1 µM; 650,000 compounds, 0.13% hits; AID 1259310; in the data active means normalized activity above about 1.9%;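 further: purified mutant Fbw7 with reduced substrate affinity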
Target sequence (Q969H0 whole entry, looked up): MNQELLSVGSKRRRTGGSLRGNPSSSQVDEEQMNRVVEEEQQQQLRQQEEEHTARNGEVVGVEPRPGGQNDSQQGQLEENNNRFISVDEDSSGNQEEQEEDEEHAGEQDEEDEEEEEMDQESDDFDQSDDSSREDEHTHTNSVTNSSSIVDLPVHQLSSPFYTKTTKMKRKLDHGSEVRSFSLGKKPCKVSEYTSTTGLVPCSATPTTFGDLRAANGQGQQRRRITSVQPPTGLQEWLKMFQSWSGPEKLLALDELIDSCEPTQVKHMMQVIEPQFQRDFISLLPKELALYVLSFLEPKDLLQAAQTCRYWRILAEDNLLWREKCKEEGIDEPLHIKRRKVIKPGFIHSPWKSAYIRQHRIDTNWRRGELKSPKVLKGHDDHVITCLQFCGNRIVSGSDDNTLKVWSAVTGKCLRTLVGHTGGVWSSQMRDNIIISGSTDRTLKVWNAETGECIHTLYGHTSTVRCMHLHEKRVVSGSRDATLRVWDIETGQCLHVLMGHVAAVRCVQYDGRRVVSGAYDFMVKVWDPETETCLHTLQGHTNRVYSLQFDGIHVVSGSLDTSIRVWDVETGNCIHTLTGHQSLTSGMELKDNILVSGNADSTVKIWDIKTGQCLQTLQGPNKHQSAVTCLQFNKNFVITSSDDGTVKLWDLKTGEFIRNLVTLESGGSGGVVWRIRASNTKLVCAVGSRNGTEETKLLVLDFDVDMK
TEAD-YAP block: TEAD-YAP interaction inhibition; AID 1259422; inhibition, % at 9.12 µM; HEK-TIYL cells, TEAD-Gal4/YAP UAS-luciferase luminescence; 640,000 compounds, 1.4% hits; in the data active means inhibition above about 32%
GPR151 ag: activates the human receptor GPR151. PathHunter beta-arrestin GPR151 cells, luminescence. activation, % at 11.2 µM. 650,000 compounds, 1% hits; in the data active means activation above about 4.9%
Each line names hits and unclear results; the compound was inactive in the other large screens.

Cc1ccc(-c2cn3c(n2)sc2cc(C(=O)N4CCC(C(N)=O)CC4)ccc23)cc1	none
O=C(c1ccccc1NS(=O)(=O)c1ccc(Cl)cc1C(F)(F)F)N1CCCC1	none
O=[N+]([O-])c1ccc2c(c1)C(N1CCOCC1)/C(=C\COc1ccc(F)cc1)O2 (stereo not drawn)	none
COc1ccccc1C1NC(=O)c2[nH]nc(-c3ccc(C)cc3)c21 (stereo not drawn)	TEAD-YAP block 55.1
O=C(c1ccn(-c2ccnc(Nc3ccc(N4CCOCC4)cc3)c2)n1)N1CCC(O)CC1	TEAD-YAP block 60.3
CC(=O)N1CCc2c(sc(NC(=O)Cc3cccc4ccccc34)c2C(N)=O)C1	none
Cc1nc(C)c(-c2csc(Nc3cccc(Cl)c3C)n2)s1	none
COc1ccc(-c2cncc3ccc(C(=O)NCc4ccncc4)nc23)cc1	TEAD-YAP block 77
COc1ccc(C(=O)NC(=S)Nc2cccc(S(=O)(=O)N3CCOCC3)c2)cc1	TEAD-YAP block 44.2
CCOC(=O)Nc1ccc2c(c1)N(C(=O)OCC)c1ccccc1CC2	TEAD-YAP block 48
C=CCN(CC=C)Cc1c(C(=O)N2CCOCC2)nc2c(C)cccn12	none
CC(C)CN(C(=O)CCl)C1CCS(=O)(=O)C1 (stereo not drawn)	TEAD-YAP block 66.3
COc1ccccc1CN(Cc1cc2cccc(C)c2n2nnnc12)C(=O)c1ccncc1	TEAD-YAP block 34
CN1CCN(c2ccc(-c3nc4ccc(C(=O)NCCO)cc4s3)cc2)CC1	TEAD-YAP block 67
CCN(CC)C(=O)CN1C(=O)c2ccccc2S1(=O)=O	none
COc1ccc(OC)c([C@@H]2Nc3ccc(C(=O)O)cc3[C@@H]3C=CC[C@@H]32)c1	none
Cc1ccc(CSCC(=O)NCc2ccccc2C)cc1	none
O=C(Nc1cccc(OC(=O)c2cc(S(=O)(=O)N3CCCCC3)ccc2Cl)c1)c1ccco1	none
CN(C(=O)CCN1C(=O)c2ccccc2C1=O)C1CCCCC1	none
COC(=O)c1sccc1NC(=O)c1ccccc1C	none
Cc1nc2c(c(C)c1CCC(=O)N1CCCCCC1)c(=O)n(C)c(=O)n2C	TEAD-YAP block 51
CC(=O)CC(=O)Nc1cccc(Cl)c1	none
Cc1nc(C)n(-c2ccc(Nc3cc(-c4nn(-c5nccs5)cc4-c4ccccc4)ccn3)cc2)n1	none
CNC(=O)/C(C#N)=C/c1cc(C)n(-c2ccc(F)cc2)c1C	TEAD-YAP block 71.2
COc1ccc(O)c(/C=N/NC(=O)c2ccncc2)c1	none
CC(C(=O)N/N=C/c1cc([N+](=O)[O-])ccc1O)n1nnc2ccccc21 (stereo not drawn)	MITF primary 86
Cc1cccc(N2CCN(C(c3ccncc3)c3nnnn3C(C)(C)C)CC2)c1C (stereo not drawn)	TEAD-YAP block 61.8
CN(C)Cc1c(C(=O)N/N=C/c2ccc(O)cc2O)nnn1-c1nonc1N	none
Cc1nonc1C(=O)NCC1Cc2c(F)ccc(-c3ccc(C(=O)C4CC4)cc3)c2O1 (stereo not drawn)	TEAD-YAP block 63.1
O=C(COc1ccc(Cl)cc1Cl)Nc1ccc(O)cc1	TEAD-YAP block 32.1
COc1ccc(Cl)cc1-n1c(SCc2cc(=O)n3ccccc3n2)nc2[nH]ncc2c1=O	TEAD-YAP block 60
O=C(N/N=C\c1cccc(O)c1)c1ccccn1	TEAD-YAP block 74.4
COc1ccc(C(=O)NC2(c3ccccc3)CC2)cc1OC1CCN(C(C)C)CC1	none
COC(=O)c1ccc(CN2CCC(c3nc4ccccc4[nH]3)CC2)cc1	none
COc1cccc(CNC(=O)Nc2nc3ccc(-c4cn[nH]c4)cc3s2)c1	TEAD-YAP block 96
CC(=O)Nc1ccc(Nc2nc(NCCN3CCOCC3)nc3c2ncn3-c2ccsc2)cc1	TEAD-YAP block 51.4
Cc1n[nH]c(C)c1NC(=O)c1cccc(F)c1	none
O=C(Cc1ccc(Br)cc1)c1ccc(O)cc1O	none
O=C(O)c1ccc([N+](=O)[O-])c2c1NC(c1ccc([N+](=O)[O-])cc1)C1CC=CC21 (stereo not drawn)	MITF primary 85
O=[N+]([O-])c1c(N2CCCC2)cc(Cl)c2nonc12	TEAD-YAP block 33
COc1ccc(OC)c(CN2CCC(C(N)=O)CC2)c1	none
COc1ccccc1N1CCN(C(=O)c2cc(OC)c(OC)c(OC)c2)CC1	TEAD-YAP block 64
COc1ccc(-c2nc(NCCc3ccc(O)cc3)c3ncn(-c4ccccc4)c3n2)cn1	TEAD-YAP block 47
Cn1c(Nc2nc(NCc3ccccc3)c3ncn(C4CCCCC4)c3n2)nc2ccccc21	none
CN1CCN(Cc2cc(CSc3ccccc3)c3cccnc3c2O)CC1	MITF primary 64.8, TEAD-YAP block 80.7
O=C(O)c1ccccc1C(=O)Nc1ccc(Oc2cccc3ccccc23)cc1	TEAD-YAP block 82
COc1cc(OC)cc(C(=O)c2c(N)sc3c2CCC(C)C3)c1 (stereo not drawn)	TEAD-YAP block 53.9
CCc1c(C(=O)NC2CCCc3ccccc32)[nH]c(C)c1C(C)=O (stereo not drawn)	TEAD-YAP block 37
COc1ccc(S(=O)(=O)NCC(c2ccsc2)N2CCCC2)cc1F (stereo not drawn)	none
Cc1cc(C(=O)N/N=C/c2ccc(OC(F)F)cc2)c2ccccc2n1	TEAD-YAP block 54.5
Cn1nccc1Nc1nc(NCCCN2CCCC2=O)c2ncn(-c3ccsc3)c2n1	none
O=C(Nc1cccc(O)c1)c1cc(-c2ccc(O)cc2)on1	TEAD-YAP block 65
O=C(O)C1C2CC=CC2c2cc(Cl)cc3c2N1CC1CC=CC31 (stereo not drawn)	FBW7 activator 2.7
COc1cc(S(=O)(=O)NCc2ccccn2)ccc1Cl	TEAD-YAP block 37
CCOC(=O)c1sc(NC(=O)c2cc([N+](=O)[O-])ccc2Cl)nc1-c1ccccc1	TEAD-YAP block 39
Cc1ccc(N2CC(NC(=O)Nc3nccs3)CC2=O)cc1 (stereo not drawn)	none
COc1cc(Nc2nc(-c3ccc(C(N)=O)cc3)nc3c2ncn3Cc2ccc(C(F)(F)F)cc2)cc(OC)c1OC	TEAD-YAP block 53
CCOC(=O)c1c(/N=c2\oc3c(OC)cccc3cc2C(=O)Nc2ccc(OC)cc2)sc2c1CCCC2	TEAD-YAP block 36.2
CC1(C)NC(=O)N(CC(=O)Nc2ccc(-c3nnc4n3CCCCC4)cc2)C1=O	none
COc1cccc(/C=N/NC(=O)c2cc(-c3ccc(C)cc3)n[nH]2)c1	TEAD-YAP block 45.4
Cc1nn(Cc2ccccc2)c(C)c1CN1CCC2(CC1)NC(=O)c1ccccc1O2	none
COc1cc(OC)cc(C(=O)N2CCN(Cc3ccc4ccccc4c3)CC2)c1	none
COc1ccc(/C=N/NC(=O)c2cc(C)[nH]n2)c(OC)c1	FBW7 activator 2.3
O=C(O)CCCCCNC(=O)COc1ccc2ccccc2c1	none
